# Source: PMC8384837, “Expanding the binding specificity for RNA recognition by a PUF domain”
# Changes are numbered by the printed parent chain.
# Assays:
# Experiment in all cases: yeast three-hybrid, YBZ-1, SC-Leu-His + 0.5 mM 3-AT, 4 days
# Conditions in all cases: tags: N-Gal4 AD-HA kept; label: inside an RPR1-promoter hybrid RNA with tandem MS2 sites; ssRNA
# PUM1 PUF domain R1-RVS = PUM1 PUF domain R1-RVS (Homo sapiens, UniProt Q14671 828-1176, S863R;R864V;Q867S)
# Method in brief: (§1)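 Pumilio-1 PUF domain libraries, randomized at the three base-contacting residues of each repeat, were co-expressed with matching RNA elements from a centromeric plasmid in strain YBZ-1, which carries a LexA–MS2 coat fusion and a HIS3 reporter. Transformants grew for four days on SC-Leu (input) or on SC-Leu-His + 0.5 mM 3-AT (selection), and the repeat regions were PCR-amplified and Illumina-sequenced. The interaction score is the log change in variant frequency from input to selection. That logarithm is base 2, with a pseudocount of 1 where a variant was absent.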
# PUM1 PUF domain R1-RGS = PUM1 PUF domain R1-RGS (Homo sapiens, UniProt Q14671 828-1176, S863R;R864G;Q867S)
# Method in brief: as §1
# PUM1 PUF domain R4-WSR = PUM1 PUF domain R4-WSR (Homo sapiens, UniProt Q14671 828-1176, N971W;H972S;Q975R)
# Method in brief: as §1
# PUM1 PUF domain R5-TSR = PUM1 PUF domain R5-TSR (Homo sapiens, UniProt Q14671 828-1176, C1007T;R1008S;Q1011R)
# Method in brief: as §1
# PUM1 PUF domain R5-QQR = PUM1 PUF domain R5-QQR (Homo sapiens, UniProt Q14671 828-1176, C1007Q;R1008Q;Q1011R)
# Method in brief: as §1
# PUM1 PUF domain R5-RKI = PUM1 PUF domain R5-RKI (Homo sapiens, UniProt Q14671 828-1176, C1007R;R1008K;Q1011I)
# Method in brief: as §1
# PUM1 PUF domain R4-CNI = PUM1 PUF domain R4-CNI (Homo sapiens, UniProt Q14671 828-1176, N971C;H972N;Q975I)
# Method in brief: as §1
# PUM1 PUF domain R6-FYS = target: T1, PUM1 PUF domain R6-FYS (Homo sapiens, UniProt Q14671 828-1176, N1043F;Q1047S)
# T1 sequence: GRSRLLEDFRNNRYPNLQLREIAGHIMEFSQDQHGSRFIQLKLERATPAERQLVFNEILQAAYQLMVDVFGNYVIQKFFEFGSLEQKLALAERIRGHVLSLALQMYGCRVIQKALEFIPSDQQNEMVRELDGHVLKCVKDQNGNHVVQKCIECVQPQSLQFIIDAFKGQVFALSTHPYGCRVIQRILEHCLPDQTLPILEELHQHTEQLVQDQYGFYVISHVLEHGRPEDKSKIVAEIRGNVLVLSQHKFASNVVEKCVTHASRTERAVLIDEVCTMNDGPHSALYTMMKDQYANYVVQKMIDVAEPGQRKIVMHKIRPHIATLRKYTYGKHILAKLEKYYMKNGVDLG
# Method in brief: as §1
# PUM1 PUF domain R6-GYR = target: T2, PUM1 PUF domain R6-GYR (Homo sapiens, UniProt Q14671 828-1176, N1043G;Q1047R)
# T2 sequence: T1 sequence with F216G, S220R
# Method in brief: as §1
# PUM1 PUF domain R3-RVS = PUM1 PUF domain R3-RVS (Homo sapiens, UniProt Q14671 828-1176, C935R;R936V;Q939S)
# Method in brief: as §1
sequence,measurement,setting,value
GGCUAGAACUAGUGGAUCCCCCGGCGCCCGGCGGCUCGAGCCCGGGUAAGUGUAAAUGGUCUGCAUGCCGCCGGGCGCCAUGCCUGCAGGUCGACUCUAGAAAACAUG,binding signal,PUM1 PUF domain R1-RVS,1.89 log2 enrichment (interaction score)
same,binding signal,PUM1 PUF domain R1-RGS,0.85 log2 enrichment (interaction score)
GGCUAGAACUAGUGGAUCCCCCGGCGCCCGGCGGCUCGAGCCCGGGUAAGUGUAUAUAGUCUGCAUGCCGCCGGGCGCCAUGCCUGCAGGUCGACUCUAGAAAACAUG,binding signal,PUM1 PUF domain R4-WSR,1.87 log2 enrichment (interaction score)
GGCUAGAACUAGUGGAUCCCCCGGCGCCCGGCGGCUCGAGCCCGGGUAAGUGUCAAUAGUCUGCAUGCCGCCGGGCGCCAUGCCUGCAGGUCGACUCUAGAAAACAUG,binding signal,PUM1 PUF domain R5-TSR,5.55 log2 enrichment (interaction score)
same,binding signal,PUM1 PUF domain R5-QQR,6.22 log2 enrichment (interaction score)
same,binding signal,PUM1 PUF domain R5-RKI,3.24 log2 enrichment (interaction score)
GGCUAGAACUAGUGGAUCCCCCGGCGCCCGGCGGCUCGAGCCCGGGUAAGUGUACAUAGUCUGCAUGCCGCCGGGCGCCAUGCCUGCAGGUCGACUCUAGAAAACAUG,binding signal,PUM1 PUF domain R4-WSR,2.55 log2 enrichment (interaction score)
same,binding signal,PUM1 PUF domain R4-CNI,3.63 log2 enrichment (interaction score)
GGCUAGAACUAGUGGAUCCCCCGGCGCCCGGCGGCUCGAGCCCGGGUAAGUGUAAAUCGUCUGCAUGCCGCCGGGCGCCAUGCCUGCAGGUCGACUCUAGAAAACAUG,binding signal,PUM1 PUF domain R1-RVS,4.31 log2 enrichment (interaction score)
same,binding signal,PUM1 PUF domain R1-RGS,2.68 log2 enrichment (interaction score)
GGCUAGAACUAGUGGAUCCCCCGGCGCCCGGCGGCUCGAGCCCGGGUAAGUGUAAAUUGUCUGCAUGCCGCCGGGCGCCAUGCCUGCAGGUCGACUCUAGAAAACAUG,binding signal,PUM1 PUF domain R1-RVS,3.69 log2 enrichment (interaction score)
same,binding signal,PUM1 PUF domain R1-RGS,2.53 log2 enrichment (interaction score)
GGCUAGAACUAGUGGAUCCCCCGGCGCCCGGCGGCUCGAGCCCGGGUAAGUGUAAAUAGUCUGCAUGCCGCCGGGCGCCAUGCCUGCAGGUCGACUCUAGAAAACAUG,binding signal,PUM1 PUF domain R6-FYS,2.53 log2 enrichment (interaction score)
same,binding signal,PUM1 PUF domain R6-GYR,6.45 log2 enrichment (interaction score)
GGCUAGAACUAGUGGAUCCCCCGGCGCCCGGCGGCUCGAGCCCGGGUAAGUGUAAUUAGUCUGCAUGCCGCCGGGCGCCAUGCCUGCAGGUCGACUCUAGAAAACAUG,binding signal,PUM1 PUF domain R3-RVS,2.78 log2 enrichment (interaction score)
GGCUAGAACUAGUGGAUCCCCCGGCGCCCGGCGGCUCGAGCCCGGGUAAGUGCAAAUAGUCUGCAUGCCGCCGGGCGCCAUGCCUGCAGGUCGACUCUAGAAAACAUG,binding signal,PUM1 PUF domain R6-GYR,5.76 log2 enrichment (interaction score)
